The record followed here is PubChem BioAssay (NCI).

About 83,000 compounds went through this panel and 20% of them were active in at least one assay; those are over-represented in the sample as a whole.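 48-hour exposure, single concentration, 96-well plates; percent growth endpoint where 0 means no net growth. Active: below 10.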 Active and inactive are the calls of the source.

The test concerns NCI-H460 lung. The experiment in a line: NCI-60 one-dose screen, 48 h (100 = growth as untreated, 0 = no growth, -100 = all killed). Conditions: 10 µM unless noted.
For `CCCc1cc(NC)nc(S(=O)(=O)CC)n1`, the growth was 110% (inactive).

On to `Cc1ccc(Cl)cc1Nc1nc(C(F)(F)F)ccc1C(=O)N/N=C/c1cccnc1`, for which the growth was 18.3% (inactive). On to `Cc1ccc(/C=C2\CN(C(=O)OC(C)(C)C)C/C(=C\c3ccc(C)cc3)C2=O)cc1`, for which the growth was 53% (inactive). To `O=C(Nc1cccc([N+](=O)[O-])c1)c1cc2ccccc2cc1O` belongs 3.41% (active); to `NC(=O)c1c(NC(=O)c2ccccc2)sc2c1CCC(=O)C2`, 11.6% (inactive); to `COc1cc(N2C(=O)[C@H](O)C2c2ccc(SC)cc2)cc(OC)c1OC` (stereo not given in full), 5.6% (active). Regarding `Cn1cc(-c2nc(-c3c[nH]c4ccncc34)cs2)c2ccccc21`, the growth is -37.7% (active). To `OCCNCCCOc1ccc2ncnc(Nc3ccc(Oc4cccc(C(F)(F)F)c4)c(Cl)c3)c2c1` belongs -82.5% (active); to `O=S(=O)(NCCNc1cc(-c2c(-c3cccc(O)c3)nc3sccn23)ccn1)c1ccc(C(F)(F)F)cc1`, 21.1% (inactive); to `CCOC(=O)c1nc(Nc2ccc(NC(=O)Nc3ccc(F)cc3)cc2)c2ccccc2n1`, 99.1% (inactive). To `CCN1C(=O)N(CC)C2C1NN=c1s/c(=C\c3cccc([N+](=O)[O-])c3)c(=O)n12` (stereo not given) belongs 5.14% (active). In the case of `C#Cc1cccc(Nc2ncnc3ccc(-c4cnc(N)nc4)cc23)c1`, the growth was 37.8% (inactive). In the case of `CCN(CC)CCSc1nc(-c2ccccc2)c(C#N)c(=O)[nH]1` it was 118% (inactive); in that of `CN1C(=O)/C(=C/c2cn(-c3ccccc3)nc2-c2ccccc2)SC1=S`, 101% (inactive). In the case of `O=C1Nc2ccccc2/C1=C\c1nc(-c2ccccc2)n2ccccc12` it was 94.4% (inactive); in that of `COc1ccc(NC(=O)c2sc3nc(C)c(C(=O)/C=C/c4cccc(OC)c4)cc3c2N)cc1`, -7.38% (active). In the case of `Nc1nc2c([nH]1)c1[nH]c3ccccc3c1c1[nH]c3ccccc3c21` it was 8.05% (active). As to `Cc1ccc(-c2nc3nc(-c4ccc(F)cc4)nc(N4CCNCC4)c3o2)cc1`, the growth was -84.6% (active).

As for `COc1ccc(OC)c(C(=O)/C=C/c2cc3c(c(OC)c2OC)OCO3)c1`, the growth was 50.1% (inactive). To `CN1C(=O)/C(=C/c2ccc(C(=O)Nc3ncc(Cc4ccc(Cl)cc4)s3)cc2)SC1=S` belongs 21.1% (inactive); to `O=C(OCc1ccc2c(Cl)cc(Cl)c(O)c2n1)n1cncn1`, 19.9% (inactive); to `C[C@]12C=CC(=O)C=C1CCC1C2[C@@H](O)C[C@@]2(C)C1CC[C@]2(O)C(=O)COC(=O)CCC(=O)O` (stereo not given in full), 103% (inactive). On to `COc1ccc2c(c1)c(-c1noc(C(=O)c3cn(C)c4ccc(Br)cc34)n1)cn2C`, for which the growth is 105% (inactive). In the case of `COc1ccc(/C=N/C2=C(C#N)C(c3cccc(Cl)c3)c3c(ccc4ccccc34)O2)cc1` (stereo not given), the growth is 16.8% (inactive).

In the case of `Cc1ccccc1Cn1cnc2ccc(-c3cc(NC(=O)c4ccc(NC5CCN(C)CC5)cc4)n[nH]3)cc21`, the growth is 91.9% (inactive).

As to `O=C1CC(N2C(=O)/C(=C/C(Cl)=C\c3ccc([N+](=O)[O-])cc3)SC2=S)C(=O)N1c1ccc(Cl)cc1` (stereo not given), the growth is 74.5% (inactive).

For `CCN(CC)CCOc1ccc(-c2c(-c3ccccc3)c(=O)oc3ccccc23)cc1`, the growth is 95.8% (inactive).

With `CCNC(=O)c1[nH]cc(-c2ccccc2)c1-c1cc(OC)c2c(c1OC)OCO2`, the growth is 108% (inactive).

Regarding `Cc1cc(=O)[nH]c2c(C#N)cnn12`, the growth is 104% (inactive). As to `COCCn1c(-c2csc(-c3cn(C)c4ccc(OC)cc34)n2)cc2cccnc21`, the growth was 21.7% (inactive). In the case of `COC(=O)[C@]1(C)CCC[C@]2(C)[C@H]3C[C@H]4C(C(C)C)=C[C@]3(CC[C@H]21)[C@H]1[C@@H]4[C@@H](OCCC#N)CC[C@@H]1OCCC#N` it was 33.3% (inactive); in that of `O=C(NCCCCNC(=O)OCc1ccc2c(Cl)cc(Cl)c(O)c2n1)OCc1ccc2c(Cl)cc(Cl)c(O)c2n1`, 2.78% (active). As to `COC(=O)c1c2c(c(C)[n+]([O-])c1C)C(=O)C=C(NCc1ccc(Br)cc1)C2=O`, the growth was -53.8% (active). To `CCCCCCNC(=O)Oc1ccc(/C(=C(/C)Cc2ccc(OC)cc2)c2ccc(OCCCN(C)C)cc2)cc1` belongs -52.7% (active). For the molecule `CCCCCCC1(C)NCCO1` (stereo not given), the growth is 106% (inactive). In the case of `CC[C@]12C=CCN3CC[C@@]4(c5cc(NC(=O)CCC(=O)OCc6cn(Cc7ccc(F)cc7)nn6)c(OC)cc5N(C)[C@H]4[C@@](O)(C(=O)OC)[C@@H]1OC(C)=O)[C@@H]32` it was 106% (inactive). To `Oc1c(Cl)cc(Cl)c2ccc(Cn3cc(-c4cc(C(F)(F)F)cc(C(F)(F)F)c4)nn3)nc12` belongs 101% (inactive). To `O=C1C(Cl)=C(Oc2ccccc2)C(=O)c2ccccc21` belongs 94.4% (inactive); to `COc1ccccc1Nc1nc2c(s1)C1=CC[C@H]3[C@@H]4CC[C@H]([C@H](C)CCCC(C)C)[C@@]4(C)CC[C@@H]3[C@@]1(C)CC2`, 108% (inactive); to `N#Cc1cccc(-c2c(-c3ccc4ccccc4c3)oc3ccccc3c2=O)c1`, 17.9% (inactive).
